We go through 20 compounds from PubChem BioAssay (EPA / NIEHS).

Several values for one entry are separate records, joined by “and”; a condition that tells them apart may be missing. Equal values may be shown once. Results filed as inconclusive are left out. Where a structure was tested more than once in an assay, its records may differ in their call. Activity calls are given as the source filed them. The calls were made as follows, unless noted: active = hit-call score of the fitted dose curve at least 0.9, where 1 is the maximum; inactive = score below 0.9.

Assay [1] in a line: CCTE_Shafer_MEA_acute_LDH: CCTE's Lactate Dehydrogenase Assay for Cytotoxicity in the Neural Acute Assay, Shafer Lab (AID 2284086; active = hit-call score of the fitted dose curve at least 0.9, where 1 is the maximum;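 also: active means LDH release rises above DMSO vehicle level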). The method, boiled down: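 Medium from rat cortical neuron MEA cultures sampled right after the 40 min compound-exposure recording; released LDH measured by absorbance at 490 nm. Analyzed as signal gain relative to DMSO.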
Assay [2] in a line: CCTE_Shafer_MEA_dev_mutual_information_norm: CCTE's Neural Network Formation Assay for Mutual Information Normalization, Shafer Lab (AID 2284091).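 As to AC50: mutual information between electrodes summarised as area under curve across four recording days; potency is for a decrease in mutual information relative to DMSO.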 In a few lines:
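Rat cortical cultures, 48-well MEA, continuous exposure DIV 0–12 with full media/compound change DIV 5 and 9. Readout: inter-electrode mutual information, AxIS adaptive spike detection; AUC across DIV 5/7/9/12 recordings; DMSO baseline, negative fitting direction.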

Assay [3] in a line: CCTE_Shafer_MEA_dev_correlation_coefficient_mean: CCTE's Neural Network Formation Assay for Mean Correlation Coefficient, Shafer Lab (AID 2284093).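 As to AC50: well mean pairwise spike train correlation integrated as AUC over recording days 5 to 12; potency fitted for loss of correlation relative to DMSO vehicle wells.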 In a few lines:
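Extracellular firing from rat cortical networks on 48-well MEAs, DMSO-referenced, negative fitting direction. Compound present from plating to DIV12; mean pairwise correlation per well integrated over DIV5–12 recordings by trapezoidal AUC.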

Assay [4] can be described thus: IUF_NPC1b_proliferation_BrdU_72hr: Leibniz Research Institute for Environmental Medicine (IUF) 72-hour Neural Progenitor Cell Bromodeoxyuridine (BrdU) Proliferation Assay (NPC1b) (AID 2284207). The method, boiled down:
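hNPC spheres (primary, GW 16-19 fetal cortex), single sphere/well, EGF+FGF medium; 72 h compound, no renewal; BrdU pulse last 16 h; luminescent ELISA; activity vs DMSO baseline; growth-factor withdrawal as positive control.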

Assay [5] in a line: IUF_NPC1a_proliferation_area_72hr: Leibniz Research Institute for Environmental Medicine (IUF) 72-hour Neural Progenitor Cell Proliferation Area Assay (NPC1a) (AID 2284208). The method, boiled down: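 hNPC spheres (human fetal cortex, GW 16-19), one per poly-Hema U-bottom well; EGF+FGF medium; dosed day 0, no re-dosing; 72 h, 37C, 5% CO2; phase-contrast sphere area; DMSO = baseline; minus-GF = positive ctrl.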

A short description of assay [6]: IUF_NPC1_viability_72hr: Viability Assessment at 72 hours in the Leibniz Research Institute for Environmental Medicine (IUF) Neural Progenitor Cell Proliferation Assay (NPC1) (AID 2284209). The method, boiled down:
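Single spheres (0.25-0.35 mm) of human fetal cortex-derived neural progenitor cells were grown in proliferation medium with EGF and FGF at 37C and 5% CO2. They were exposed for 72 h without renewal, and viability was read by alamar blue resorufin fluorescence.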

The nature of assay [7]: UKN2_HCS_IMR90_neural_migration: University of Konstanz (UKN) Leist Lab Neural Crest Cell Migration Assay in human induced IMR90 Pluripotent Stem Cells (UKN2) (AID 2284204). Conditions: actives raise or lower the signal. The method, boiled down:
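iPSC-derived IMR90 neural crest cells on PLO/laminin/fibronectin were seeded around silicone stoppers; after stopper removal, migration in N2-S medium with EGF and FGF ran 24 h before 24 h chemical exposure. Calcein-AM/Hoechst high-content imaging; bidirectional fit versus DMSO.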

Assay [8] in a line: CCTE_Mundy_HCI_Cortical_Synap_Neur_Matur_NeuriteSpotCountPerNeuriteLength: CCTE's Synaptogenesis and Neurite Maturation Assay in rat cortical cells for Neurite Spot Count per Neurite Length, Mundy Lab (AID 2284210). In a few lines: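 Rat primary cortical cultures, glia arrested with AraC at DIV 5, were dosed with media change at DIV 7 and fixed at DIV 12. Synaptophysin puncta per MAP2-labelled neurite length were quantified by high-content imaging versus DMSO.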

Assay [9] in a line: CCTE_Mundy_HCI_Cortical_Synap_Neur_Matur_BPCount: CCTE's Synaptogenesis and Neurite Maturation Assay in rat cortical cells for Branch Point Count, Mundy Lab (AID 2284211). The method, boiled down:
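Rat primary cortical cultures, AraC added DIV 5; chemicals dosed DIV 7 through DIV 12. Fixed cells stained for MAP2, synaptophysin and Hoechst; neurite branch points counted by automated high-content imaging, fitted relative to DMSO.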

In general, AC50 refers to the concentration at which the activity in the assay is half-maximal. With `C=C(C)[C@H]1Cc2c(ccc3c2O[C@@H]2COc4cc(OC)c(OC)cc4[C@@H]2C3=O)O1`, the call in assay [1], in assay [4] and in [6] was inactive. The AC50 was 7.09 nM (active) in assay [2]; 14.5 nM (active) and 16.1 nM (active) in assay [3]; 0.0427 µM (active) in assay [4]; 756 nM (active) and 41.6 nM (active) in assay [5]; 0.329 µM (active) in [6].
Regarding `CC(C)=CC1C(C(=O)OCN2C(=O)C3=C(CCCC3)C2=O)C1(C)C` (stereo not drawn), the result in assay [1], in assay [2] and in [3] was inactive.
In the case of `CCCSP(=O)(OCC)SCCC`, the AC50 was 9.23 µM (active) and 14.7 µM (active) in assay [2]; 15.8 µM (active) and 20.4 µM (active) in assay [3]. For the same compound, the compound was classed as inactive in assay [7], in assay [4], in assay [5], in assay [6], in assay [8] and in assay [9].
With `N#CSCSC#N`, the compound was called inactive in assay [1].
For the compound `CCOP(=S)(OCC)OC(Cl)C(Cl)(Cl)Cl` (stereo not drawn), the AC50 in assay [2] is 15.9 µM (active) and 18 µM (active); in assay [3], 21.2 µM (active) and 17.8 µM (active); in assay [4], 1.35 µM (active); in assay [8] it was 16.5 µM (active); in assay [9], 70.5 µM (active) and 13.3 µM (active). Also, the call in [7], in assay [5], in assay [6] and in [8] was inactive.
`CCCSP(=O)(OCC)Oc1ccc(Br)cc1Cl` (stereo not drawn): the compound was classed as inactive in [2], in assay [3], in [8] and in assay [9].
Regarding `CN(C)[C@@H]1C(=O)C(C(N)=O)=C(O)[C@@]2(O)C(=O)C3=C(O)c4c(O)cccc4[C@@](C)(O)[C@H]3[C@H](O)[C@@H]12`, the compound was classed as inactive in assay [1], in [2], in assay [5] and in assay [6]. Moreover, the AC50 in assay [3] is 88.2 µM (active); in assay [7], 116 µM (active); in assay [4], 12.1 µM (active); in assay [8], 50 µM (active); in assay [9], 70.5 µM (active).
On to `Cc1ccn2nc(S(=O)(=O)Nc3c(F)cccc3F)nc2n1`, for which the call in assay [1] was inactive.
On to `CCOP(=S)(Oc1cnc(C(C)(C)C)nc1)OC(C)C` (stereo not drawn), for which the compound was called inactive in assay [1], in [7], in assay [5], in assay [6], in assay [8] and in [9]. Moreover, the AC50 was 80.9 µM (active) and 13.4 µM (active) in [2]; 79.7 µM (active) and 17.4 µM (active) in assay [3]; 12.8 µM (active) in assay [4]; 16.5 µM (active) in assay [8]; 25.2 µM (active) in assay [9].
For the compound `CC(C)[C@H](C(=O)O[C@H](C#N)c1cccc(Oc2ccccc2)c1)c1ccc(Cl)cc1`, the concentration at half-maximal activity (AC50) in [2] was 189 nM (active); in assay [3] it was 0.564 µM (active).
For the compound `C[N+]1(C)CCCCC1`, the compound was classed as inactive in assay [1], in [2], in assay [3], in assay [4], in [5] and in assay [6]. In addition, the result in assay [8] and in assay [9] was inactive.
Consider `S=C1NCCN1`, for which the compound was classed as inactive in [2], in assay [3], in assay [4], in [5], in assay [6] and in [8]. Further, the call in assay [9] was inactive.
In the case of `O=C(O)c1cc(Oc2ccc(C(F)(F)F)cc2Cl)ccc1[N+](=O)[O-]`, in assay [1], the compound was called inactive.
As to `CSC1=N[C@@](C)(c2ccccc2)C(=O)N1Nc1ccccc1`, the result in assay [1], in [2], in [3], in assay [4], in [5] and in assay [6] was inactive. For the same compound, the compound was called inactive in [8] and in [9].
As for `CCCCSP(=O)(SCCCC)SCCCC`, the half-maximal activity concentration (AC50) in assay [2] is 29.3 µM (active) and 18.4 µM (active); in assay [3], 29.6 µM (active) and 35 µM (active); in assay [4], 87.2 µM (active); in assay [8], 14 µM (active); in assay [9], 50 µM (active) and 14 µM (active). The call in assay [7], in assay [5] and in [8] was inactive.
As for `COP(=O)(NC(C)=O)SC` (stereo not drawn), the half-maximal activity concentration (AC50) in assay [1] is 0.00708 µM (active); in [2], 15000 nM (active). The result in assay [1], in assay [2], in [3], in [4], in [5] and in assay [6] was inactive. Besides, the compound was classed as inactive in assay [8] and in [9].
`CCOP(=S)(OCC)Oc1ccc([N+](=O)[O-])cc1`: the result in [2] and in assay [3] was inactive. Also, the AC50 in assay [8] is 20.9 µM (active); in assay [9], 2.98 µM (active).
With `CN1COCN(Cc2cnc(Cl)s2)C1=N[N+](=O)[O-]`, the result in assay [1], in assay [2], in assay [3], in assay [4], in [5] and in assay [6] was inactive. The compound was called inactive in assay [8] and in assay [9].
For the compound `CCOP(=S)(OCC)Oc1ccc2c(C)c(Cl)c(=O)oc2c1`, the call in assay [1] and in [8] was inactive. In addition, the AC50 in assay [2] is 21900 nM (active); in assay [3] it was 41.6 µM (active); in assay [9] it was 50 µM (active).
Regarding `COP(=O)(OC)OC(Br)C(Cl)(Cl)Br` (stereo not drawn), the half-maximal activity concentration (AC50) in assay [2] is 4.85 µM (active) and 13 µM (active); in assay [3], 8.49 µM (active) and 16 µM (active); in assay [7] it was 25.4 µM (active); in assay [4] it was 50.1 µM (active); in [5], 26.6 µM (active); in assay [9] it was 50 µM (active) and 27.8 µM (active). Moreover, the call in assay [6] and in [8] was inactive.
